Assay results taken from PubChem BioAssay (NCI).
About 79,000 compounds went through this panel and 15% of them were active in at least one assay; those are over-represented in the sample as a whole. The source made the active and inactive calls. Cut-off read from the data, not from the text of the source: active = growth inhibition above about 70%; inactive = the rest.

Assays:
[1] = NCI Yeast Anticancer Drug Screen. Data for the rad52 strain (AID 147);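 note: 0% = growth of vehicle-treated control cultures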; details: S. cerevisiae rad52 mutant growth inhibition, stronger effect = higher value
Outline: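 Compounds are applied to a genetically defined yeast strain lacking normal DNA damage repair, and inhibition of growth is expressed relative to cultures given vehicle only.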

[2] = NCI Yeast Anticancer Drug Screen. Data for the wt1 strain (AID 149);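 note: 0% = growth of vehicle-treated wt1 cultures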; details: S. cerevisiae wt1 strain (SPY 50644) growth inhibition, stronger effect = higher value
Outline: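 Readout: yeast growth inhibition, normalised to vehicle controls, in the wt1 strain exposed to test compounds.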

[3] = NCI Yeast Anticancer Drug Screen. Data for the rad50EPP+ strain (AID 151);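 note: 0% = growth of vehicle-treated control cultures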; details: S. cerevisiae rad50 mutant strain, stronger effect = higher value
Outline: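 Compounds were applied to the rad50EPP+ yeast strain, which bears a defined DNA repair alteration, and growth inhibition was determined relative to vehicle-treated cultures.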

[4] = NCI Yeast Anticancer Drug Screen. Data for the mgt1 strain (AID 153); details: S. cerevisiae mgt1 mutant growth inhibition, stronger effect = higher value
Outline: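 Strain: mgt1 yeast, one of a set carrying defined DNA damage repair or cell cycle control alterations. Compound-treated growth compared with vehicle.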

[5] = NCI Yeast Anticancer Drug Screen. Data for the rad50 strain (AID 155);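 note: 0% = growth of vehicle-only cultures of the same strain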; details: S. cerevisiae rad50 strain growth inhibition, stronger effect = higher value
Outline: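 Compounds were tested on a yeast strain with an engineered DNA damage repair alteration; the reported value is growth inhibition normalised to vehicle treatment.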

[6] = NCI Yeast Anticancer Drug Screen. Data for the mec2-1 strain (AID 157); details: S. cerevisiae mec2-1 strain, stronger effect = higher value
Outline: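 Strain: mec2-1 (DNA repair/cell cycle alteration). Compound exposure, then growth measured; inhibition expressed relative to vehicle.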

[7] = NCI Yeast Anticancer Drug Screen. Data for the rad14 strain (AID 159);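 note: 0% = growth of vehicle-treated control cultures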; details: S. cerevisiae rad14 strain growth inhibition, stronger effect = higher value
Outline: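 Compound-treated yeast with a defined DNA-repair lesion; growth inhibition normalised to vehicle-treated cultures.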

[8] = at 5.0 µM (retest, dose inferred, filed as 0.5)
[9] = at 50.0 µM (retest, dose inferred, filed as 5.0)

Measured: growth inhibition

O=[N+]([O-])c1ccc([N+]2=NC(c3ccccc3)=NN(c3ccccc3)C2)cc1
inactive: [1]; at 1.2 µM 8% | [1]; at 3.7 µM 11% | [1]; at 11.0 µM 10% | [1]; at 33.0 µM 14% | [1]; at 100.0 µM 56% | [2]; at 1.2 µM 3% | [2]; at 3.7 µM 5% | [2]; at 11.0 µM 4% | [2]; at 33.0 µM 3% | [2]; at 100.0 µM 51% | [3]; at 1.2 µM 6% | [3]; at 3.7 µM 12% | [3]; at 11.0 µM 21% | [3]; at 33.0 µM 22% | [3]; at 100.0 µM 20% | [4]; at 1.2 µM 6% | [4]; at 3.7 µM 5% | [4]; at 11.0 µM 7% | [4]; at 33.0 µM 21% | [5]; at 1.2 µM 5% | [5]; at 3.7 µM -6% | [5]; [8] 1% | [5]; at 11.0 µM -9% | [5]; at 33.0 µM 15% | [5]; [9] 30% | [5]; at 50.0 µM 67.3% | [5]; at 100.0 µM 63% | [6]; at 1.2 µM -2% | [6]; at 3.7 µM -2% | [6]; [8] -9% | [6]; at 11.0 µM 0% | [6]; at 33.0 µM 9% | [6]; [9] 6% | [6]; at 50.0 µM 18.4% | [6]; at 100.0 µM 42% | [7]; at 1.2 µM 4% | [7]; at 3.7 µM 8% | [7]; at 11.0 µM 20% | [7]; at 33.0 µM 44%
active: [4]; at 100.0 µM 95%
